Source: PubChem (several laboratories)
Compounds with a hit are over-represented: about 5.3% of the library has one in this group of screens.
ALR H2O2 inh: inhibitors of human ALR sulfhydryl oxidase, primary screen, biochemical, H2O2 detection, HRP-luminol luminescence, single point; FAD-linked sulfhydryl oxidase ALR (Homo sapiens), P55789; purified ALR, DTT oxidation; inhibition, % (test concentration not listed); 290,000 tested, 3.8% active; AID 485317, 2010;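 active = mean replicate inhibition above about 79%, with every replicate also reaching it, limit read from the data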
Target sequence (P55789 whole entry, looked up): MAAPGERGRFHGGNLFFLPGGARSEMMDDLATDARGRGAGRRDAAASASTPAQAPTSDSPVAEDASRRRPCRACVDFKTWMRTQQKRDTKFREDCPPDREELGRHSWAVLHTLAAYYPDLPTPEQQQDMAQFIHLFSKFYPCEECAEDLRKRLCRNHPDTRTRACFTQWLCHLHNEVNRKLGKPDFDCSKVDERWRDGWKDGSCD
SUMO Mot1 rescue: yeast Mot1-301 growth rescue at high temperature, primary screen, SUMOylation pathway inhibitor project, S. cerevisiae, ATP luminescence, 38.5C. growth rescue, % at 18.8 µM. S. cerevisiae Mot1-301 growth rescue; percent above DMSO median, 100 means doubled. 320,000 tested, 1% active;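 active = every valid replicate shows activation above 250% relative to neutral control wells; inactive = the rest, any valid replicate at or below 250%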;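 also: OY570 slx delta 5 strain wells were the positive control but not used for scaling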
HIF act: HIF pathway transcriptional activators, primary screen, cell-based, U2OS HRE-luciferase, luminescence | U2OS HRE-luciferase reporter; normalized: DMSO 0%, desferrioxamine 100% | activation, % at 7.5 µM (by protocol) | 300,000 tested, 0.32% active | AID 1910, 2009;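 active = mean activation of at least 10% of the iron chelator positive control signal, with at least half of replicates also reaching 10%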
PfM18AAP inh-1: PfM18AAP inhibitors, malaria aminopeptidase, primary screen, biochemical, QFRET, recombinant enzyme. M18 aspartyl aminopeptidase (Plasmodium falciparum 3D7). H-Glu-NHMec fluorogenic cleavage. inhibition, % at 7.35 µM. 290,000 tested, 1.2% active;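 active = inhibition above the campaign mean inhibition over all tested compounds plus 3 SD, cut at about 28% in these data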;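 also: 0% = plate median of test compound wells and 100% = 2 mM ZnCl2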
PfM18AAP inh-2: PfM18AAP inhibitors, malaria aminopeptidase, confirmation, biochemical, QFRET, recombinant enzyme, triplicate; AID 2170, 2009; shares compounds with PfM18AAP inh-1; H-Glu-NHMec fluorogenic cleavage; 2,400 tested, 28% active; inhibition, % at 7.35 µM;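 active = mean inhibition over replicate wells above the hit cutoff set for the earlier primary screen, cut at about 29% in these data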;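 also: 0% = median of test compound wells and 100% = 2 mM ZnCl2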
CTSL1 confirm: cathepsin L1 inhibitors, retest, confirmation, counter-screen for PFM18AAP inhibitor project, biochemical, QFRET, triplicate | shares compounds with PfM18AAP inh-1 | purified cathepsin L1, Z-Leu-Arg-MCA fluorescence | inhibition, % at 5.96 µM | 2,400 tested, under 10 active;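 active = average inhibition across replicates above the hit cutoff set in the earlier primary screen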;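 also: 0% = median of test compound wells and 100% = Z-Phe-Ala-diazomethylketone 1 µM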
Target sequence (P07711 whole entry, looked up): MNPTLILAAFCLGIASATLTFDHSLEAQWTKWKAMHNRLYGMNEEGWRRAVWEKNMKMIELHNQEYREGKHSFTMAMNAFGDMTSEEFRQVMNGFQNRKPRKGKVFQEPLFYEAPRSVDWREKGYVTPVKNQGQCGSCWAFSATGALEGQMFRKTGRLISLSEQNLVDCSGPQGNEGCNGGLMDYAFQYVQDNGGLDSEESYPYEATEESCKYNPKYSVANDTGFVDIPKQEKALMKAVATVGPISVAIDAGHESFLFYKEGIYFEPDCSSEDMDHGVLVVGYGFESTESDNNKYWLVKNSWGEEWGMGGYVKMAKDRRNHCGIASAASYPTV
Active calls of the source: *; . = no result shown.

SMILES	ALR H2O2 inh	SUMO Mot1 rescue	HIF act	PfM18AAP inh-1	PfM18AAP inh-2	CTSL1 confirm
CC(C)/C=C(/C(=O)c1ccc(Cl)cc1Cl)n1cncn1	97.2*	12.3	0.0	49.3*	4.8	0.5
CC(C)C1C(=O)CC(c2ccccc2)NC1c1ccccc1 (stereo not given)	-21.9	14.5	-41.5	12.7	.	.
C[n+]1cccc(C2C(C#N)=C(N)Oc3c2ccc2ccccc32)c1 (stereo not given)	14.1	-10.1	2.3	37.7*	-26.3	-5.5
Cc1cc(/C=C2\SC(=O)N(C)C2=O)c(C)n1-c1ccc(O)cc1	14.9	19.4	0.1	33.0*	-47.5	-2.4
O=C(NNc1nccc(C(F)(F)F)n1)Nc1cccc(Cl)c1	-1.0	-7.7	-0.5	45.6*	14.1	-1.7
Cc1cc(C(=O)N2CCCC(N3CCN(c4ccc(F)cc4)CC3)C2)no1 (stereo not given)	54.0	-11.7	-0.1	-14.4	.	.
O=C(Cc1ccc(F)cc1)Nc1ccccc1N1CCCC1	88.6*	-0.4	-0.2	32.5*	-30.2	-4.8
CCOC(=O)Cc1nc2ccccc2o1	-5.0	309.8	-58.5	-1.2	.	.
Fc1ccc(C[n+]2csc3ccccc32)cc1	3.6	32.7	1.9	35.9*	-5.3	-1.0
CCN(CC)C(=O)c1ccc2c(c1)N(Cc1ccccc1)C(=O)CS2=O (stereo not given)	-4.6	9.1	0.3	54.5*	-24.8	-2.9
CCN(CC)c1ccc(C=Nc2ccc(C)cc2)c(O)c1	1.4	-7.5	3.3	12.7	.	.
O=C(/C=C1\NC2(CCCC2)Cc2ccccc21)C(=O)N/N=C/c1ccc(O)c(O)c1	35.5	9.4	-0.6	64.4*	36.5*	1.7
CN(C)CC(C)(C)CNC(=O)c1cc(=O)c2ccccc2o1	-14.5	-7.8	0.2	-2.0	.	.
CC(C(=O)OCC(=O)c1ccc([N+](=O)[O-])cc1)N1C(=O)C2C3CCC(C3)C2C1=O (stereo not given)	29.3	357.6	-0.4	41.2*	-11.3	-1.2
COc1cccc(C2(O)CCN(C(=O)C3CCC3)CC2)c1	-4.2	3.8	0.7	3.4	.	.
COc1ccc(-n2c(O)c(/C=N/n3cnnc3)c3ccccc3c2=O)cc1	27.9	.	0.1	66.9*	74.3*	4.8
Cc1cc(C(=O)NNC(=O)c2cccc(N(C)C)c2)c(C)o1	-2.4	6.3	0.1	3.7	.	.
CCOc1ccccc1NC(=O)CCNS(=O)(=O)c1cccc2nonc12	.	10.2	0.0	-6.4	.	.
COc1cc(CC(=O)OCC(=O)Nc2cc([N+](=O)[O-])ccc2F)cc(OC)c1OC	7.3	-16.7	-0.3	2.4	.	.
O=C(O)c1cccc(-n2sc3ccccc3c2=O)c1	57.0	-32.5	.	.	.	.
Cc1ccc(-n2sc3ccccc3c2=O)cc1S(=O)(=O)N1CCCCC1	.	18.4	.	39.9*	66.2*	-0.8
Cc1ccc(CNC(=O)Cn2c(=O)oc3ccccc32)o1	6.3	.	-0.9	-5.0	.	.
CC(=O)Oc1ccc2c(=O)c(Oc3ccccc3)c(C)oc2c1OC(C)=O	99.5*	15.5	-17.3	44.3*	18.8	-6.6
O=C(O)C1=C[C@@H](c2ccc3c(c2)OCO3)C[C@@H](OCc2ccc(CO)cc2)O1	-6.6	19.4	-2.6	35.5*	-13.0	1.6
O=c1cc(CO)oc(C(Nc2ccccn2)c2ccccc2Cl)c1O (stereo not given)	.	173.8	0.1	-2.2	.	.
SMILES	ALR H2O2 inh	SUMO Mot1 rescue	HIF act	PfM18AAP inh-1	PfM18AAP inh-2	CTSL1 confirm
CC(=Nc1ccccc1)Nc1ccccc1	3.2	-15.6	.	-15.5	.	.
COc1ccc(C(=O)Nc2ccc(/C(C)=N/NC(=O)c3ccccc3O)cc2)cc1OC	.	-2.1	1.0	36.7*	-52.4	8.6
CCCCCCCn1c2c(c(=N)c3c1CCC3)CCCC2	.	.	-0.3	-2.3	.	.
CCC(=O)NC(c1ccco1)c1cc(Cl)c2cccnc2c1O (stereo not given)	17.9	-19.5	1.6	20.9	.	.
CCOC(=O)C(C)(C)Oc1cccc2c1S(=O)(=O)c1ccccc1-2	0.6	2.0	0.3	.	.	.
CC(=O)Nc1cccc(NC(=O)CCN2C(=O)c3ccccc3S2(=O)=O)c1	-0.8	-0.8	-25.1	.	.	.
O=C(CSc1ncn[nH]1)N1N=C2/C(=C/c3ccco3)CCCC2C1c1ccco1 (stereo not given)	-6.7	12.7	-0.2	36.2*	1.4	1.4
Cc1cc(OCC(=O)Nn2cnnc2)c(C)cc1Br	-1.5	.	-0.1	46.2*	54.9*	-1.6
C/C(=N\Nc1nc(C)cc(-c2ccccc2)n1)c1ccc(C)o1	5.0	-9.4	0.8	51.7*	-33.9	-1.2
CC(C)n1c(=S)[nH]c2c1c(=O)[nH]c(=O)n2C	12.9	16.7	-0.1	36.2*	29.0*	-1.2
COc1ccc(CNC(=O)C2CCCN(c3ncnc4c3nc3n4CCCCC3)C2)cc1 (stereo not given)	-3.7	12.4	-0.1	5.4	.	.
COc1ccc(N(CC(=O)NCc2ccc(C)cc2)S(=O)(=O)c2c(C)[nH]c(=O)[nH]c2=O)cc1	-3.5	.	0.6	2.8	.	.
CCSc1ccccc1-c1nc(-c2ccncc2)no1	4.4	11.3	3.9	4.5	.	.
COc1cc(/C=N\Nc2nncn2N)ccc1OC(C)=O	25.8	-7.8	2.1	53.1*	-3.6	4.9
c1ccc2c(c1)Nc1nccnc1S2	6.9	-12.7	.	36.1*	4.0	-6.6
Cc1cc(C)nc(Sc2nc(Cl)nc(N(c3ccccc3)c3ccccc3)n2)n1	54.1	11.3	1.0	46.6*	21.9	-2.3
COc1ccc(C(=O)NC2CCc3ccccc32)cc1OC1CCN(C(C)C)CC1 (stereo not given)	0.4	-9.4	1.0	-2.6	.	.
COc1ccc(/C=N/Nc2nnc(Cc3ccc(OC)c(OC)c3)c(=O)[nH]2)cc1OC	-0.2	-25.1	-0.8	-6.6	.	.
Cn1c(N)c(C(=O)CSc2nc(C3CC3)n(-c3ccccc3)n2)c(=O)[nH]c1=O	5.9	12.8	.	.	.	.
CC(c1ccccc1F)n1cc(C(=O)NCCc2ccco2)nn1 (stereo not given)	-0.6	.	1.5	2.6	.	.
Cc1ccc(CNC(=O)CCNS(=O)(=O)c2cccc3nsnc23)cc1	.	5.9	-0.5	1.6	.	.
CC(Cc1cccs1)NC(=O)CCCn1nnnc1CN1CCOCC1 (stereo not given)	-1.6	-8.8	-0.2	1.6	.	.
Oc1ccc(/C=N/NC(=S)N/N=C/c2ccc(O)cc2)cc1	.	-11.4	1.7	34.5*	6.2	19.3*
Cc1cc(C)nc(NNC2=CC(=[N+]3CCCCC3)CC(C)(C)C2)n1	98.8*	0.5	-0.4	56.0*	39.8*	1.1
